Laboratory results taken from publication PMC7862700, “An all-to-all approach to the identification of sequence-specific readers for epigenetic DNA modifications on cytosine”.

Legend:
Assay in all cases: DAPPL (digital affinity profiling via proximity ligation, sequencing); 10 mM Tris-HCl pH 7.5, 50 mM NaCl, 1 mM DTT, 4% glycerol, room temperature, 30 min; GST-TFs on glutathione beads, 16-mer random dsDNA library, 0.1% formaldehyde crosslink after washing; high values mean tight binding
FLI1 = target: T1, FLI1 (Homo sapiens, UniProt Q01543 1-452); conditions: protein: recombinant; tags: N-terminal GST; dsDNA, one strand shown
T1 sequence: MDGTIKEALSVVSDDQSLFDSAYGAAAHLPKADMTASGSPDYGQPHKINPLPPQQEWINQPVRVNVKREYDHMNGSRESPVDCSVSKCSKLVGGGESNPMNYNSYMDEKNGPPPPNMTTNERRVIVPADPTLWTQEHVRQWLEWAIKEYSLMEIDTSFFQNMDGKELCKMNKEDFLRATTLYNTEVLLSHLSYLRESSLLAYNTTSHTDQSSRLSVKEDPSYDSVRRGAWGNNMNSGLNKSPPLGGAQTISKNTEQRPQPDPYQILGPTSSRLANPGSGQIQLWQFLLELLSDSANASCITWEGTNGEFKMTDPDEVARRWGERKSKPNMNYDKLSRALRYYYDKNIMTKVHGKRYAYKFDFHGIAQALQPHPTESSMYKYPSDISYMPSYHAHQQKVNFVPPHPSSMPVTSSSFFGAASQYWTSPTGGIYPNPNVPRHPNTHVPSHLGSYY
How it was run: (§1)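 GST fusions of human transcription factors were expressed in yeast and captured with glutathione beads. Once given DNA barcodes and pooled alongside a tag-only sample, they were incubated for 30 min at room temperature with 200 nmole of a random double-stranded 16-mer DNA library in Tris/NaCl/DTT/glycerol buffer, then washed, crosslinked (0.1% formaldehyde), proximity-ligated, PCR-amplified and sequenced on an Illumina NextSeq500. The binding signal of each hexamer is its read frequency for a factor divided by its frequency for the tag-only sample.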

ELK1 = target: T2, ELK1 (Homo sapiens, UniProt P19419 1-428); conditions: protein: recombinant; tags: N-terminal GST; dsDNA, one strand shown
T2 sequence: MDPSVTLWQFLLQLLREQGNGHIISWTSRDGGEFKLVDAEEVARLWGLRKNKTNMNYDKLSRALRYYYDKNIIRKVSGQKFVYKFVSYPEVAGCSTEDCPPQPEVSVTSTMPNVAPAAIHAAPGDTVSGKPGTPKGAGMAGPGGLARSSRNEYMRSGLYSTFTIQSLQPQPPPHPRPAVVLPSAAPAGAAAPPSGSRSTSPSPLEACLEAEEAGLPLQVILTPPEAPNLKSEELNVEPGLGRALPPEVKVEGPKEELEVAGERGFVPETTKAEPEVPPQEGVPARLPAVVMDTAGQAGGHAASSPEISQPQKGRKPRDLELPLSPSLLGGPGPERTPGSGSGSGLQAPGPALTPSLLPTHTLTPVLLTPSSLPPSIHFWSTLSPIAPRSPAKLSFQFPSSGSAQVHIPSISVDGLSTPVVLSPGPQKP
How it was run: as §1

GABPA = target: T3, GABPA (Homo sapiens, UniProt Q06546 1-454); conditions: protein: recombinant; tags: N-terminal GST; dsDNA, one strand shown
T3 sequence: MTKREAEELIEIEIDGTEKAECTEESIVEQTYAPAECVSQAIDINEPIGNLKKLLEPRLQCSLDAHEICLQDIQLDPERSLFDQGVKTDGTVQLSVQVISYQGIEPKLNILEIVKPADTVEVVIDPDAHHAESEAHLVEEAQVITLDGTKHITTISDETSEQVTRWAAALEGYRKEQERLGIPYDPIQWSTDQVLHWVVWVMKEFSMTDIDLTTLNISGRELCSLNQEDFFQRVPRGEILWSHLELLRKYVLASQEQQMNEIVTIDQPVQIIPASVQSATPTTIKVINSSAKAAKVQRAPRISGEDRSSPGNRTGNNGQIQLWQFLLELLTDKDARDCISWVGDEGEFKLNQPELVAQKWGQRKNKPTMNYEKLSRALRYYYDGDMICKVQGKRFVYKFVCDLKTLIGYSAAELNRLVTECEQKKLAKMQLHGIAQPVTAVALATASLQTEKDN
How it was run: as §1

ERG = target: T4, ERG (Homo sapiens, UniProt P11308 1-479); conditions: protein: recombinant; tags: N-terminal GST; dsDNA, one strand shown
T4 sequence: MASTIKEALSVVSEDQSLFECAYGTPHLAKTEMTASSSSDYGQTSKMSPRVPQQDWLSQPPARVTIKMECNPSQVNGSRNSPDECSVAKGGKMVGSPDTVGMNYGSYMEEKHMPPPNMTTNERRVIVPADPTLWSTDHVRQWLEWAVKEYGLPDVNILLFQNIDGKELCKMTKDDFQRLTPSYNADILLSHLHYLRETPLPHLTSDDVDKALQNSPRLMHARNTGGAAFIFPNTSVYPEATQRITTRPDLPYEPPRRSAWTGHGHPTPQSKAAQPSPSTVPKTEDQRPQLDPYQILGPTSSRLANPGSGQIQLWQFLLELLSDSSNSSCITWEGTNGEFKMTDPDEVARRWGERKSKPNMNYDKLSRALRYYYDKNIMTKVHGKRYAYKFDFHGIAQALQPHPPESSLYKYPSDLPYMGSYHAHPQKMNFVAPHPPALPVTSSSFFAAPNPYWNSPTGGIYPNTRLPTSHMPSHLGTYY
How it was run: as §1

ELF1 = ELF1 (Homo sapiens, UniProt P32519 1-619); conditions: protein: recombinant; tags: N-terminal GST; dsDNA, one strand shown
Chain of ELF1 (P32519 whole entry): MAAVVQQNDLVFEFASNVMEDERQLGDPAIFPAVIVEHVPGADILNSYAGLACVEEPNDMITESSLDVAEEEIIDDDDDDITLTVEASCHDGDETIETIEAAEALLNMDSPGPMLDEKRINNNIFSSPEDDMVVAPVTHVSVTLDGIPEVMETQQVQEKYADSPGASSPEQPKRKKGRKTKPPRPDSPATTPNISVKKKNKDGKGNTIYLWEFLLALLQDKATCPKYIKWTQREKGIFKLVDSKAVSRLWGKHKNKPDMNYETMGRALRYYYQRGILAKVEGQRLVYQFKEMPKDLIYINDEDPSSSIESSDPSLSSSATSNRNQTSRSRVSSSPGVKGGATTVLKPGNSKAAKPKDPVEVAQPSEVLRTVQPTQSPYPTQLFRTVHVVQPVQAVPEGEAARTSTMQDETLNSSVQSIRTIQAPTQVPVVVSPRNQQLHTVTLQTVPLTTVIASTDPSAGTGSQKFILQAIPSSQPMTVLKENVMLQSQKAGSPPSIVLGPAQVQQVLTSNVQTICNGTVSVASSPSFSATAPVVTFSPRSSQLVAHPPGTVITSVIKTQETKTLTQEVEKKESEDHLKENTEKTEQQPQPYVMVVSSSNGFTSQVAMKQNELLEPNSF
How it was run: as §1

EHF = target: T5, EHF (Homo sapiens, UniProt Q9NZC4 1-300); conditions: protein: recombinant; tags: N-terminal GST; dsDNA, one strand shown
T5 sequence: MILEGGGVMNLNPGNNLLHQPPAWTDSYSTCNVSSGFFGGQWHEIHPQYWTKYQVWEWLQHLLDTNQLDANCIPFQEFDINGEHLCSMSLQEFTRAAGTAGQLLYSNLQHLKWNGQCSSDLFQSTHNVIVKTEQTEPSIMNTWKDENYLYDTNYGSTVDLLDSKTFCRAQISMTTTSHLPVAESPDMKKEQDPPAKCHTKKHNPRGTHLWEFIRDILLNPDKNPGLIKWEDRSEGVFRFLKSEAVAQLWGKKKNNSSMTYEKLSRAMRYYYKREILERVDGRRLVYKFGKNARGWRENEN
How it was run: as §1

SPI1 = SPI1 (Homo sapiens, UniProt P17947 1-270); conditions: protein: recombinant; tags: N-terminal GST; dsDNA, one strand shown
How it was run: as §1

SPIB = SPIB (Homo sapiens, UniProt Q01892 1-262); conditions: protein: recombinant; tags: N-terminal GST; dsDNA, one strand shown
Chain of SPIB (Q01892 whole entry): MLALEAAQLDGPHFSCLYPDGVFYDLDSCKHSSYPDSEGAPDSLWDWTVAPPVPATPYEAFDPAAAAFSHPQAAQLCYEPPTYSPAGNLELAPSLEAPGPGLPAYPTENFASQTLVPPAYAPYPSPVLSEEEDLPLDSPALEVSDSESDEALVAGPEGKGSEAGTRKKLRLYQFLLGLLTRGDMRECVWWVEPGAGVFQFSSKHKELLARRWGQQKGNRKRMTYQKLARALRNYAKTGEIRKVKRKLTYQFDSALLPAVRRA
How it was run: as §1

ELK3 = target: T6, ELK3 (Homo sapiens, UniProt P41970 1-407); conditions: protein: recombinant; tags: N-terminal GST; dsDNA, one strand shown
T6 sequence: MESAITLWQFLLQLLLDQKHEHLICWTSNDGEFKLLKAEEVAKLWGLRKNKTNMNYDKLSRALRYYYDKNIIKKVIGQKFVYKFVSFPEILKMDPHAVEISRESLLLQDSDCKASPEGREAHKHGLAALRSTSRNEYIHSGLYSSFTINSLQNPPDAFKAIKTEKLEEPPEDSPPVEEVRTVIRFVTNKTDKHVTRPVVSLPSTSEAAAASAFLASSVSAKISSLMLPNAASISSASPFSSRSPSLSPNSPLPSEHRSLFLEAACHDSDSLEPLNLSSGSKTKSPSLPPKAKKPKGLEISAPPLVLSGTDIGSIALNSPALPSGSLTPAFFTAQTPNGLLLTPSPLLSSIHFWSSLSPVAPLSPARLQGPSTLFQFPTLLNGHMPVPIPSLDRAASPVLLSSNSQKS
How it was run: as §1

FEV = target: T7, FEV (Homo sapiens, UniProt Q99581 1-238); conditions: protein: recombinant; tags: N-terminal GST; dsDNA, one strand shown
T7 sequence: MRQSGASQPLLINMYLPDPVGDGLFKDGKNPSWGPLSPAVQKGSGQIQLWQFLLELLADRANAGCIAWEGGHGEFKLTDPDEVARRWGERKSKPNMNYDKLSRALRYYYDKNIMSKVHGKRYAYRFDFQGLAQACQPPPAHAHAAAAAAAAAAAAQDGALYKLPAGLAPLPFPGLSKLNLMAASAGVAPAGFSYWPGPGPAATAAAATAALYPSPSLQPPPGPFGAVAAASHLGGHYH
How it was run: as §1

ETV5 = ETV5 (Homo sapiens, UniProt P41161 1-510); conditions: protein: recombinant; tags: N-terminal GST; dsDNA, one strand shown
Chain of ETV5 (P41161 whole entry): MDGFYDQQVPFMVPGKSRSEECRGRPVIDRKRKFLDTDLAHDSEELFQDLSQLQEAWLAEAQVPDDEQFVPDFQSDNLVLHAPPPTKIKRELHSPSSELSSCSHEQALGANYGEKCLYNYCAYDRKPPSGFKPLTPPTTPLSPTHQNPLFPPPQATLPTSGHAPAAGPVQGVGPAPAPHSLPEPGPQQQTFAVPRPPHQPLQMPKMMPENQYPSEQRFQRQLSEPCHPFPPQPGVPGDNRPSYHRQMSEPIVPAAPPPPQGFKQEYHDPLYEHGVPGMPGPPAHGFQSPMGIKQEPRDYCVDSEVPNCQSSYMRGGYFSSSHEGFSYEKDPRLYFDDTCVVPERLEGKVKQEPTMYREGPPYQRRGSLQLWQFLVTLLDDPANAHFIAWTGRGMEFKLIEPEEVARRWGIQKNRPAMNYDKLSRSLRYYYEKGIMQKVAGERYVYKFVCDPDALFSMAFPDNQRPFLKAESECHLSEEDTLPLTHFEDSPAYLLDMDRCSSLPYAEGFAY
How it was run: as §1

HSF1 = HSF1 (Homo sapiens, UniProt Q00613 1-529); conditions: protein: recombinant; tags: N-terminal GST; chain copies: 3; dsDNA, one strand shown
Chain of HSF1 (Q00613 whole entry): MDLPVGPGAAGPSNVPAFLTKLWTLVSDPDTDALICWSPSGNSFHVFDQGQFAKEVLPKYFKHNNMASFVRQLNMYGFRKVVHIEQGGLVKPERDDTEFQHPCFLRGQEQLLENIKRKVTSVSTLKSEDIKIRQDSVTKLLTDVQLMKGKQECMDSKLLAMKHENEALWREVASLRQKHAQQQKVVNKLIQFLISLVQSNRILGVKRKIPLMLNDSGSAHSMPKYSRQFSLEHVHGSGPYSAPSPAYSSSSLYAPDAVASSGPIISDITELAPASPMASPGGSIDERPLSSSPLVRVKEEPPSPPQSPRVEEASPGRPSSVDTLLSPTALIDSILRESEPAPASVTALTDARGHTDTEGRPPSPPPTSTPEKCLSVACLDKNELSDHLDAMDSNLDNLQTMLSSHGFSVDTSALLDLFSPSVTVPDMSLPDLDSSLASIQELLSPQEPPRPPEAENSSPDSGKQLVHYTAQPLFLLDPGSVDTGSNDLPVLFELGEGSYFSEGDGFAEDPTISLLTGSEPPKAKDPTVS
How it was run: as §1

SPIC = target: T8, SPIC (Homo sapiens, UniProt Q8N5J4 1-248); conditions: protein: recombinant; tags: N-terminal GST; dsDNA, one strand shown
T8 sequence: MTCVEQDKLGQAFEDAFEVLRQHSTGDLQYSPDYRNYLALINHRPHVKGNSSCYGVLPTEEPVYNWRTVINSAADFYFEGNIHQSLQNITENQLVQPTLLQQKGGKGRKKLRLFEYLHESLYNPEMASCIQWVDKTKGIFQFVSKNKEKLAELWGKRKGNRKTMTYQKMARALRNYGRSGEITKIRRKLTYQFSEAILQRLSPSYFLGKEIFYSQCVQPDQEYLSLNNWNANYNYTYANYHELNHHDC
How it was run: as §1

ELF4 = ELF4 (Homo sapiens, UniProt Q99607 1-663); conditions: protein: recombinant; tags: N-terminal GST; dsDNA, one strand shown
Chain of ELF4 (Q99607 whole entry): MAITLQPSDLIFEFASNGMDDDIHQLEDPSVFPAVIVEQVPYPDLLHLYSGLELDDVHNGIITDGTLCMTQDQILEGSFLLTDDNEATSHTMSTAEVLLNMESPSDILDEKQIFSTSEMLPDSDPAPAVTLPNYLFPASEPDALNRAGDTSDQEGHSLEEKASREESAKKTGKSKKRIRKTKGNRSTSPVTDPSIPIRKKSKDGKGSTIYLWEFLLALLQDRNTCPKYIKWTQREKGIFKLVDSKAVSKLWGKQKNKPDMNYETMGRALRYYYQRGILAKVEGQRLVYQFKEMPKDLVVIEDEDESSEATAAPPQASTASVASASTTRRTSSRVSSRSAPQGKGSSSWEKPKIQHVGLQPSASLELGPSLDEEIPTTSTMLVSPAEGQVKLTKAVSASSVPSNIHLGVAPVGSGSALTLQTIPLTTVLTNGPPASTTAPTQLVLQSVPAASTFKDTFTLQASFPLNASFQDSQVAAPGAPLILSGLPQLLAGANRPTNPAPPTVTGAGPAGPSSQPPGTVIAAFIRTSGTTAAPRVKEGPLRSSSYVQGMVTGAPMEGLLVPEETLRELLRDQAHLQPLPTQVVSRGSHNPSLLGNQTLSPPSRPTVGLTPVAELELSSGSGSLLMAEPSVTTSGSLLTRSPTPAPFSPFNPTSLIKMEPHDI
How it was run: as §1

ELK4 = target: T9, ELK4 (Homo sapiens, UniProt P28324-2 1-405); conditions: protein: recombinant; tags: N-terminal GST; dsDNA, one strand shown
T9 sequence: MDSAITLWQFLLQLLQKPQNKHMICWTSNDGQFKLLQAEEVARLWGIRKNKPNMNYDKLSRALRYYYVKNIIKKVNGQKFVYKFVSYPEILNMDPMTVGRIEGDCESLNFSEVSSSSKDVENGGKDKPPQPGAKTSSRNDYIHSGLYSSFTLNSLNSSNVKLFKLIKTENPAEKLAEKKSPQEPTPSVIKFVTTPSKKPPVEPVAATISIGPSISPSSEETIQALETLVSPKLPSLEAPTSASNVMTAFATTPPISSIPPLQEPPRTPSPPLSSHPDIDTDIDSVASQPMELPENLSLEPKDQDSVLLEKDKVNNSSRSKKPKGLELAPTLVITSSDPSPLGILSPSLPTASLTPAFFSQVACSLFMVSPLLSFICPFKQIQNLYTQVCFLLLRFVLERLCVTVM
How it was run: as §1

ETV2 = target: T10, ETV2 (Homo sapiens, UniProt O00321 1-342); conditions: protein: recombinant; tags: N-terminal GST; dsDNA, one strand shown
T10 sequence: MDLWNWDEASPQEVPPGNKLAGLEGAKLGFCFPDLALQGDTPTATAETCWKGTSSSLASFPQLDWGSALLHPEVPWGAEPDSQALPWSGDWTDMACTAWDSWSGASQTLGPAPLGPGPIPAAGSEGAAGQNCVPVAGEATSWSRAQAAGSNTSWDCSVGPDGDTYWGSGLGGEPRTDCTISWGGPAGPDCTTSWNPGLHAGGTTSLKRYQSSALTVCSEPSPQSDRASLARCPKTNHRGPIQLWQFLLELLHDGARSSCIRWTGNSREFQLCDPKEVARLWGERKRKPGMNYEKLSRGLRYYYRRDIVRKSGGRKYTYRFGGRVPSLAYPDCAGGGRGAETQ
How it was run: as §1

ELF3 = target: T11, ELF3 (Homo sapiens, UniProt P78545 1-371); conditions: protein: recombinant; tags: N-terminal GST; dsDNA, one strand shown
T11 sequence: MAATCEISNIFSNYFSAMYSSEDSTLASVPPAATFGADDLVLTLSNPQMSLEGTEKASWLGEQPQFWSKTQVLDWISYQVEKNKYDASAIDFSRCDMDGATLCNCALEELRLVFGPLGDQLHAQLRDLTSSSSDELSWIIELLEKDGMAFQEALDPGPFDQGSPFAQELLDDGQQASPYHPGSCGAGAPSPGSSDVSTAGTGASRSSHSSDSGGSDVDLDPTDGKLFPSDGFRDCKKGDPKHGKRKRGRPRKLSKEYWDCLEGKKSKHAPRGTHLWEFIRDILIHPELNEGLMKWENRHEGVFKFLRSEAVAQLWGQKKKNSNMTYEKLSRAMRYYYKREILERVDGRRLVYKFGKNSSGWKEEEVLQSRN
How it was run: as §1

ETV1 = ETV1 (Homo sapiens, UniProt P50549 1-477); conditions: protein: recombinant; tags: N-terminal GST; dsDNA, one strand shown
Chain of ETV1 (P50549 whole entry): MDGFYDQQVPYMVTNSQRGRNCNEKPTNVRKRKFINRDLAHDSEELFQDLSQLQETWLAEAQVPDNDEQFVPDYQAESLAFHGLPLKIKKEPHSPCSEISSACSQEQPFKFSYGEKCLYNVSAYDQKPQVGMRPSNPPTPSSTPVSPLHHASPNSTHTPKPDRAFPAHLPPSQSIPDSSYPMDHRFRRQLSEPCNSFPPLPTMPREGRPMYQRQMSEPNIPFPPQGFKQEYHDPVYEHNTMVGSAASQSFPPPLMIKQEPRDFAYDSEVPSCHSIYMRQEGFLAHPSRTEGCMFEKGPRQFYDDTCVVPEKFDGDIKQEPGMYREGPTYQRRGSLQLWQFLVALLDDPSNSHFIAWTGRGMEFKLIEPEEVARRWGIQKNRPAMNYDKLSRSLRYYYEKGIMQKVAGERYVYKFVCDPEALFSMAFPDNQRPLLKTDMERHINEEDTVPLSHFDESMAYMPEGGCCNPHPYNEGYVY
How it was run: as §1

**Q.** Which results are given for TGGTAC?
**A.** binding signal (FLI1): 1.18 fold enrichment (6-mer frequency, TF over GST control); binding signal (ELK1): 1.23 fold enrichment (6-mer frequency, TF over GST control); binding signal (GABPA): 1.13 fold enrichment (6-mer frequency, TF over GST control); binding signal (ERG): 1.15 fold enrichment (6-mer frequency, TF over GST control); binding signal (ELF1): 1.17 fold enrichment (6-mer frequency, TF over GST control); binding signal (EHF): 1.13 fold enrichment (6-mer frequency, TF over GST control); binding signal (SPI1): 1.12 fold enrichment (6-mer frequency, TF over GST control); binding signal (SPIB): 1.27 fold enrichment (6-mer frequency, TF over GST control); binding signal (ELK3): 1.07 fold enrichment (6-mer frequency, TF over GST control); binding signal (FEV): 1.07 fold enrichment (6-mer frequency, TF over GST control); binding signal (ETV5): 1.2 fold enrichment (6-mer frequency, TF over GST control); binding signal (HSF1): 1.04 fold enrichment (6-mer frequency, TF over GST control); binding signal (SPIC): 1.14 fold enrichment (6-mer frequency, TF over GST control); binding signal (ELF4): 1.08 fold enrichment (6-mer frequency, TF over GST control); binding signal (ELK4): 1.11 fold enrichment (6-mer frequency, TF over GST control); binding signal (ETV2): 1.15 fold enrichment (6-mer frequency, TF over GST control); binding signal (ELF3): 1.07 fold enrichment (6-mer frequency, TF over GST control); binding signal (ETV1): 1.19 fold enrichment (6-mer frequency, TF over GST control)
